Inconclusive results are not listed. Where a call stands in place of a potency, no number is given. Unmarked numbers belong to inactive results. Activity calls are given as the source filed them. Calls come from the whole dose curve; as a rule, active = well fitted inhibition curve with a large enough effect in the repeat runs; inconclusive = weak or mixed curves, or effect the other way; inactive = no such curve, though single readings can be large or run the other way.
Potency is the fitted concentration of half-maximal effect.

The experiment concerns the target Nuclear receptor ROR-gamma (Homo sapiens) (UniProt P51449). The experiment can be described thus: qHTS assay to identify small molecule antagonists of the retinoid-related orphan receptor gamma (ROR-gamma) signaling pathway (AID 1159521; note: nearly all actives have a fitted effect of over 50% in size; for activity change, negative = inhibition: top concentration of the series differs between compounds). The following applies: Tet-on RORgamma CHO cells, RORE-luciferase, 16 h; series mostly up to 92.4 µM. The source says:
U.S. Tox21 Program National Center for Advancing Translational Sciences [NCATS] NIH Chemical Genomics Center [NCGC] U.S. Environmental Protection Agency [EPA] National Institutes of Environmental Health Sciences [NIEHS] National Toxicology Program [NTP] U.S. Food and Drug Administration [FDA] Tox21 Assay Overview: Nuclear steroid hormone receptors are involved in many biological processes including inflammatory responses, cell proliferation, and apoptosis. Environmental factors or compounds disrupting these nuclear receptor pathways and gene expression may promote susceptibility to immunotoxicants and autoimmune diseases. One important group of these expression factors are the retinoid-related orphan receptors. To assess compounds that may interfere with the retinoid-related orphan receptor gamma (ROR-gamma) transcription factor, a cell-based luciferase assay was used. The CHO cell-based assay utilizes a TET-inducible ROR expression factor and ROR response element-LUC reporter gene. Reporter gene activity was induced using Doxycycline Hyclate and measured after 16 hr incubation. Tet-on ROR gamma CHO cells were used to screen against the Tox21 10K compound library for ROR gamma antagonists by quantification of decreased reporter gene activity in terms of decreased luminescence.
Tox21 Assay Protocol Summary: Tet-on ROR gamma CHO cells were dispensed at 1,000 cells in 4 uL of culture medium per well into white wall/solid bottom 1536-well plates using a Multidrop Combi (Thermo Scientific, Waltham, MA) dispenser. Following incubation at 37 C and 5% CO2 for 4 hr, 23 nL of compounds dissolved in DMSO, positive controls or DMSO only were transferred by a Pintool station (Kalypsys, San Diego, CA) and after 2 hr incubation at 37 C, one ul of 1 uM (final concentration) of Doxycycline Hyclate was added to all the wells by using a Flying Reagent Dispenser (FRD) (Aurora Discovery, San Diego, CA). After 16 hr incubation at 37 C and 5% CO2, 5 uL of ONE-Glo reagent (Promega Corporation, Madison, WI) was added to each assay plate using FRD. After 30 min incubation at room temperature, luminescence was quantified on a ViewLux plate reader (Perkin Elmer, Waltham, MA).
(In general: qHTS replaces the single test concentration by a dilution series.)
With `O=[N+]([O-])c1ccc2c3c(cccc13)CC2`, the Potency result was “inactive”.

For `O=C1CN2CCOC2(c2ccccc2Cl)c2cc(Cl)ccc2N1` (stereo not given), the Potency result was “inactive”.

In the case of `CCOP(=O)(N=C1SCCS1)OCC`, the Potency result was “inactive”.

`CCOP(=S)(Oc1cnc(C(C)(C)C)nc1)OC(C)C` (stereo not given): the Potency entry was “inactive”.

On to `ClC(Cl)(Cl)C(Cl)(Cl)Cl`, for which the Potency entry is “inactive”.

For the molecule `C=CCC1=C(C)[C@@H](OC(=O)[C@@H]2[C@@H](C=C(C)C)C2(C)C)CC1=O`, the Potency is 27.3 µM (active).

Take `CCc1cc2c(s1)-n1c(C)nnc1CN=C2c1ccccc1Cl`: the Potency result was “inactive”.

For the molecule `CC(C)(C)C(=O)C(Oc1ccc(Cl)cc1)n1cncn1` (stereo not given), the Potency result is “inactive”.

On to `CC1=NNC(=O)N(/N=C/c2cccnc2)C1`, for which the Potency result is “inactive”.

On to `ClC(Br)Br`, for which the Potency entry is “inactive”.

As for `CCC(C)(C)c1cc(-n2nc3ccccc3n2)c(O)c(C(C)(C)CC)c1`, the Potency result was “inactive”.

Turning to `CN(N=O)C(N)=O`, the Potency entry was “inactive”.

For the molecule `CN1CCC(O)(c2ccc(F)cc2)C(C(=O)c2ccc(F)cc2)C1` (stereo not given), the Potency entry was “inactive”.

In the case of `Cc1coc2c1CCC(C)C2` (stereo not given), the Potency entry is “inactive”.

As for `COc1cc(OC)nc(Oc2cccc(Oc3nc(OC)cc(OC)n3)c2C(=O)O)n1`, the Potency result was “inactive”.

With `CCOC(=O)C1(c2ccccc2)CCN(CCc2ccc(N)cc2)CC1`, the Potency result was “inactive”.

Consider `C(CCOCC1CO1)COCC1CO1` (stereo not given), for which the Potency result was “inactive”.

For the molecule `COC(=O)C(c1ccccc1)C1CCCCN1` (stereo not given), the Potency result is “inactive”.

For `CNNC`, the Potency entry was “inactive”.

In the case of `CCCCN(CCCCO)N=O`, the Potency result is “inactive”.

Regarding `CC1COC2(c3ccccc3Cl)c3cc(Cl)ccc3NC(=O)CN12` (stereo not given), the Potency entry is “inactive”.

On to `CCC(=O)C(CCN(C)C)(c1ccccc1)c1ccccc1`, for which the Potency result was “inactive”.

`CCC1(c2ccccc2)C(=O)NC(=O)NC1=O`: the Potency result is “inactive”.

With `CCN(Cc1ccc(Cl)nc1)/C(=C/[N+](=O)[O-])NC`, the Potency entry was “inactive”.

In the case of `COc1ccc2c(c1OC)CN1CCc3cc4c(cc3C1C2)OCO4` (stereo not given), the Potency entry is “inactive”.

With `CCN(CC)C(=O)[C@@H]1C=C2c3cccc4[nH]cc(c34)C[C@H]2N(C)C1`, the Potency entry is “inactive”.

As to `CC(C(O)c1ccccc1)N(C)C/C=C/c1ccccc1` (stereo not given), the Potency entry was “inactive”.

On to `CCC#N`, for which the Potency entry was “inactive”.

On to `CC(=O)CC(c1ccc(Cl)cc1)c1c(O)c2ccccc2oc1=O` (stereo not given), for which the Potency entry was “inactive”.

As for `O=C(Nc1ccccc1)c1ccccc1I`, the Potency result was “inactive”.

As for `C=C(C)CN(CC)c1c([N+](=O)[O-])cc(C(F)(F)F)cc1[N+](=O)[O-]`, the Potency entry was “inactive”.

With `O=C(CCCN1CCC(n2c(=O)[nH]c3ccccc32)CC1)c1ccc(F)cc1`, the Potency entry was “inactive”.

Take `O=[N+]([O-])c1cccc2cccnc12`: the Potency result was “inactive”.

On to `O=[N+]([O-])c1cccc(O)c1`, for which the Potency result was “inactive”.

As for `CC1=C(C(=O)O)N2C(=O)[C@@H](N)[C@H]2SC1`, the activity change, negative = inhibition was 27.3% [at 19 µM].

For the molecule `N#Cc1ccncc1`, the Potency result was “inactive”.

Regarding `CN1CCC(N(Cc2ccccc2)c2ccccc2)CC1`, the Potency result was “inactive”.

On to `COc1cc(OC)nc(Sc2cccc(Cl)c2C(=O)O)n1`, for which the Potency entry is “inactive”.

For the molecule `O=NN1CCN(N=O)CC1`, the Potency entry is “inactive”.

Take `O=C(NCO)NCO`: the Potency result was “inactive”.

(Values after PubChem BioAssay (Tox21).)
